Screening data from PubChem BioAssay.
VLA-4 antagonist – inhibition of LDV-FITC ligand binding to human VLA-4 integrin | Jurkat cells, LDV-FITC binding with Mn2+, flow cytometry; 100% = Mn2+-driven binding gain fully reversed | inhibition, % at 10 µM (by protocol) | 0.2% of 24,000 active;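 active = inhibition above 50%; inconclusive = compound itself fluorescent, judged against control cell fluorescence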;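 also: 0% = Mn2+ stimulated cells lacking compound and 100% = ligand binding without Mn2+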
Target sequence (P13612 whole entry, looked up): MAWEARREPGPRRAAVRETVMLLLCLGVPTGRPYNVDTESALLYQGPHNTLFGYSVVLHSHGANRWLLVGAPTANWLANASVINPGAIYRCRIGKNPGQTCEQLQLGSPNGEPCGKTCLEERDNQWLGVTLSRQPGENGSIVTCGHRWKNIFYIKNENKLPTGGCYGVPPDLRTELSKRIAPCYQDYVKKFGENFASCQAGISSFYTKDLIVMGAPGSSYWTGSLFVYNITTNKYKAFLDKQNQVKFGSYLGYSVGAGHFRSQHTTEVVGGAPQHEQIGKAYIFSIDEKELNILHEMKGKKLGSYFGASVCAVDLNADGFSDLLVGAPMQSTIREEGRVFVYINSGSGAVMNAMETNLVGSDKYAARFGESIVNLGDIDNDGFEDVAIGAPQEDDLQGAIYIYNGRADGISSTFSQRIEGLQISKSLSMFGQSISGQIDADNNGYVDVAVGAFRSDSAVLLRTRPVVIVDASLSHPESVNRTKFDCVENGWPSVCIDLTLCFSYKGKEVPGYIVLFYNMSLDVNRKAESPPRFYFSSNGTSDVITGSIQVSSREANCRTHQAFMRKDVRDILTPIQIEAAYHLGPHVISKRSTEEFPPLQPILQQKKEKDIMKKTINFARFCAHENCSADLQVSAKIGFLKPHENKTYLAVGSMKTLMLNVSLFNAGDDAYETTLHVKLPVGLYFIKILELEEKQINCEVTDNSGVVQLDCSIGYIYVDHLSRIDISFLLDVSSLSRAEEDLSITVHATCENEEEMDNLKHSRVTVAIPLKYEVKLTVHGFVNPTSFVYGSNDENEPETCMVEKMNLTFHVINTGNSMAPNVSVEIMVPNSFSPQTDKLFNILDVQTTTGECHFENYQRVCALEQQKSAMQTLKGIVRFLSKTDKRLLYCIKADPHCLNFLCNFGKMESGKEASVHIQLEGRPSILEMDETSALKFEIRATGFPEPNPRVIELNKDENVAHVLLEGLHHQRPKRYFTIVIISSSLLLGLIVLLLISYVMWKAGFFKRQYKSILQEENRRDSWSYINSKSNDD
VLA-4 allo ag – allosterically activates the human VLA-4 integrin; P13612; Jurkat cells, LDV-FITC binding, flow cytometry; activation, % at 10 µM (by protocol); 24,000 tested, under 10 active; AID 528;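 active = fluorescent ligand binding to cells raised by more than 40% of the manganese-induced maximum; inconclusive = compound's own fluorescence above 85% of the ligand control signal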;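 also: 0% = ligand binding without compound and 100% = manganese-stimulated maximal binding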
FPRL1 binder – human FPRL1 ligand, with FPR counter-screen; FPRL1-expressing cells, fluorescent ligand binding inhibition, flow cytometry; inhibition, % (concentration not given with the values); 0.3% of 24,000 active; AID 441;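 also: 0% = buffer alone and 100% = receptor blocker peptide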
FPR ligand – binds the human formylpeptide receptor FPR | P21462 | FPR-expressing cells, fluorescent ligand binding, flow cytometry | inhibition, % (concentration not given with the values) | 0.74% of 24,000 active | AID 440;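 also: 0% = buffer wells and 100% = receptor blocker peptide wells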
26S disassembly – blocks ATP-dependent breakdown of the yeast 26S proteasome; anti-FLAG beads, GFP-proteasome disassembly, flow cytometry; 0.2% of 24,000 active; AID 751; inhibition of disassembly, % (test concentration not listed);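 active = inhibition of disassembly above about 33%, limit read from the data; inconclusive = likely self-fluorescent, control bead median signal at least 40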;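 also: plate controls were ATP control with full disassembly for no effect and ATP-gamma-S intact proteasomes for full effect; higher percent means more bead fluorescence retained so stronger block of disassembly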
Jurkat autofluor – autofluorescence counter-screen for VLA-4 integrin assays; Jurkat cells, compound autofluorescence, flow cytometry; hits give high values; 1 = vehicle-only cell background; AID 576; fluorescence ratio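 (tested at 10 µM compound in the well)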; 0.61% of 24,000 active;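 active = fluorescence ratio above 2.44, which is 1 plus 3 SD of all ratios; inconclusive = signal too bright to measure linearly, ratio around 10 or more; inactive = fluorescence ratio below 2.44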;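 also: green fluorescence of cells measured with 488 nm excitation and 530 nm emission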
* marks the source's active call; other numbers are inactive results; ? = inconclusive; . = no result given. The list is not random: actives were taken first. Their share in the collection is about 1.9%. Rule as the data show it, unless noted: active = inhibition above about 30%; inconclusive = no clear call, values can overlap the other calls; inactive = below that.

SMILES | VLA-4 antagonist | VLA-4 allo ag | FPRL1 binder | FPR ligand | 26S disassembly | Jurkat autofluor
O=C1C(C23CC4CC(CC(C4)C2)C3)C(=O)N(c2ccccc2)N1c1ccccc1 | 41.0 | -6.0 | 1.0 | 73.1* | . | 1
Cc1cc(NC(=O)CSc2nnc(C3COc4ccccc4O3)o2)no1 (stereo not drawn) | -3.5 | 2.0 | -1.5 | 4.5 | -1.1 | 1.03
Cc1noc(C)c1S(=O)(=O)N1CCCC(C(=O)Nc2cccnc2)C1 (stereo not drawn) | -22.0 | -5.0 | 3.8 | -2.5 | -2.6 | 1.03
CCCCOc1ccc(S(=O)(=O)Nc2cccnc2)cc1 | 11.0 | 2.0 | -2.5 | 0.0 | 3.0 | 1.03
COc1ccccc1-n1c(SC)nc(O)cc1=O | -15.0 | -1.0 | -10.4 | 40.7* | -1.1 | 0.99
Cc1ccc(/C(O)=C2\C(=O)C(=O)N(CC(C)O)C2c2ccc(N(C)C)cc2)cc1 (stereo not drawn) | . | . | 23.8 | 36.3* | . | .
C=CCN(c1ccccc1)S(=O)(=O)c1ccc2c(c1)oc(=O)n2C | ? | ? | -13.8 | -9.4 | 0.2 | 2.48*
COC(=O)c1[nH]c(C)c(/C(O)=C2\C(=O)C(=O)N(CCN3CCOCC3)C2c2ccccc2OC)c1C (stereo not drawn) | . | . | 13.9 | 4.3 | . | .
C=CCN1C(=O)C2(/C(=C(\O)c3ccc4c(c3)OCCO4)C(=O)C(=O)N2CCCOC)c2ccccc21 (stereo not drawn) | -14.0 | 6.0 | 1.9 | 31.6* | -0.8 | 1
N#Cc1nc(COc2ccccc2F)oc1NCc1ccc(F)cc1 | -29.0 | 2.0 | -5.5 | 3.5 | 0.5 | 1.24
Cc1noc(C)c1S(=O)(=O)N1CCC(C(=O)N2CCN(c3ccccc3Cl)CC2)CC1 | 9.0 | 2.0 | -10.6 | 0.2 | -2.7 | 0.98
COc1ccccc1C1/C(=C(/O)c2ccc(C)cc2)C(=O)C(=O)N1CC(C)O (stereo not drawn) | . | . | 1.0 | -9.9 | . | .
COc1cccc(OC)c1/C(O)=C(\C#N)c1nc2ccccc2[nH]1 | -21.0 | 0.0 | 12.3 | 32.5* | 0.8 | 1.16
COc1ccc(-c2nnc(Nc3nc4c(OC)cccc4s3)o2)c(OC)c1 | 68.0* | 5.0 | 5.5 | 62.1* | -0.8 | 1.13
O=C(Cn1nc(-c2ccc3c(c2)OCCO3)ccc1=O)Nc1ccc(N2CCOCC2)cc1 | 96.0* | -27.0 | 1.2 | -1.2 | -0.7 | 1
Cc1nc(SCC(=O)c2c[nH]c3ccccc23)n[nH]1 | ? | ? | -5.3 | -3.2 | 9.4 | 3.39*
Cc1nnc(SCc2nc3ccccc3s2)n1-c1ccccc1 | ? | ? | -5.7 | -6.8 | ? | 2.8*
CCOc1ccc(C2C(C(=O)OC)=C(C)N=C3SCCC(=O)N32)cc1OCC (stereo not drawn) | 6.0 | -3.0 | 4.6 | 2.0 | -2.0 | 1.07
CC12C=CC3(CN(Cc4ccccc4)C(=O)C3C1C(=O)NC1CC1)O2 (stereo not drawn) | -20.0 | -1.0 | -3.8 | 0.1 | 1.9 | 1.03
CCOC(=O)CNC(=O)CSc1nnc(Cn2c(=O)sc3ccccc32)n1-c1ccccc1C | -10.0 | 3.0 | -0.5 | -1.4 | -1.8 | 1.04
CCCCOC(=O)Nc1cc(C(=O)OC)ccc1C(=O)OC | 18.0 | 2.0 | -1.8 | 1.8 | 0.0 | 1
CCc1ccccc1NC(=O)c1nnn(CC(=O)Nc2ccccc2C)c1N | ? | ? | -1.5 | 2.9 | -0.2 | 1.07
O=C(CN1CCN(CCOCCO)CC1)N1c2ccccc2Sc2ccc(Cl)cc21 | 14.0 | -6.0 | -3.4 | -5.4 | -0.1 | 1.29
COc1ccc(C2C3=C(CCCC3=O)Nc3nc(C(F)(F)F)nn32)c(OC)c1OC (stereo not drawn) | -11.0 | 6.0 | 2.3 | -3.0 | -0.6 | 1.06
Cc1cccc(NC(=O)c2cnc3sccn3c2=O)n1 | -1.0 | -5.5 | 6.5 | -0.1 | 1.1 | 1.04
SMILES | VLA-4 antagonist | VLA-4 allo ag | FPRL1 binder | FPR ligand | 26S disassembly | Jurkat autofluor
COCCN1C(=O)c2ccccc2C(C(=O)NCc2ccco2)C1c1c[nH]c2ccccc12 (stereo not drawn) | -6.0 | 0.5 | 1.5 | 9.1 | -1.1 | 0.99
CCCCOc1ccc(-c2nnn(CC(=O)Nc3ncc(CC(=O)OCC)s3)n2)cc1 | 93.5* | -34.5 | -9.8 | -1.0 | -0.4 | 1
COC(=O)Cc1cc(=O)n2[nH]c(C)c(-c3ccccc3)c2n1 | . | . | 1.8 | 4.9 | . | .
CCCCCNC(=O)c1ccc2c(=O)[nH]c3c(C(=O)NCC4CCCO4)sc(=S)n3c2c1 (stereo not drawn) | ? | ? | 4.6 | 39.7* | -1.1 | 1.63
COc1cccc2c1C(=O)c1c(O)c3c(c(O)c1C2=O)C[C@@](O)(C(=O)CO)C[C@@H]3O[C@H]1C[C@H](N)[C@H](O)[C@H](C)O1 | ? | ? | 17.5 | -17.2 | ? | 6.26*
COc1ccccc1Oc1c(C)oc2c(CN(C)C)c(O)ccc2c1=O | . | . | 30.5* | 22.4 | . | .
